Test [1] deals with Lysosomal acid glucosylceramidase (Homo sapiens) (UniProt P04062). In words: Glucocerebrosidase-p2 (AID 348; in the data active = potency below about 10 µM; also: potency is read from the fitted curve at half-maximal effect). The conditions noted are these: purified GBA, blue fluorogenic substrate, 40 min. Summed up: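 Compounds titrated from 0.6 nM upwards against 0.2 nM enzyme in pH 5.9 citric acid/KH2PO4, taurocholate, tween-20; blue fluorogenic substrate 80 uM, 40 min room temperature, stopped and read Ex 365/Em 440 for AC50.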
Chain of Lysosomal acid glucosylceramidase (Homo sapiens) (P04062 whole entry, looked up): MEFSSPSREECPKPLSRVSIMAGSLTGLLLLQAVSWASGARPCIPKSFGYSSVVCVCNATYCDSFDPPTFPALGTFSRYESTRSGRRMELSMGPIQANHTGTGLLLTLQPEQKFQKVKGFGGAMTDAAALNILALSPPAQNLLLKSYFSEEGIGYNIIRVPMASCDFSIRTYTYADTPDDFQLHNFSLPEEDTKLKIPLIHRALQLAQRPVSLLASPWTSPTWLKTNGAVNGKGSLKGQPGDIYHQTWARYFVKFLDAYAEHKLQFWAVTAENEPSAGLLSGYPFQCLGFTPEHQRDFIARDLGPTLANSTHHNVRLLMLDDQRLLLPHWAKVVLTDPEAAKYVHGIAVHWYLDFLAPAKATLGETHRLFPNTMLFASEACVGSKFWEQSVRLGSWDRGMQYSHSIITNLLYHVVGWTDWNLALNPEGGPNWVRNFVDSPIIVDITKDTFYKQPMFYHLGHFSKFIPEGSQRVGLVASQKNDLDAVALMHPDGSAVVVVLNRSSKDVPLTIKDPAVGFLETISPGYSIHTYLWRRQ

Test [2] can be described thus: AP1 Signaling Pathway (AID 357; active = well fitted curve in either direction with a large enough effect, not every such curve was filed as active;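 also: ME-180 reporter cells stimulated with EGF at its EC50 level; % is scaled to controls: 0 for no effect and ±100 for the full control effect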). The following applies: ME-180 AP-1-bla reporter, EGF-induced, beta-lactamase ratio, 5 h; at 7.69 µM (top of the series) unless noted. Summed up:
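In this screen, ME-180 cells in Opti-MEM with 0.5% dialyzed FBS received EC50 EGF and compound titrations for 5 h. AP-1 reporter beta-lactamase was detected via CCF4 ratio, giving AC50 for positive and negative modulators.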

For test [3], the target named is Cytochrome P450 1A2 (Homo sapiens) (UniProt P05177). In words: p450-cyp1a2 (AID 410; calls by dose curve; also: potency is read from the fitted curve at half-maximal effect;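 as to activity change, negative = inhibition: -100% = full effect of reference inhibitor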). The conditions noted are these: recombinant CYP1A2, luciferin-ME demethylation, luminescence; series mostly up to 57 µM. Summed up:
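Inhibition was calculated relative to 57 uM furafylline (full inhibition). The reaction used human CYP1A2 at 20nM with Luciferin-ME at its Km, 100uM, driven by an NADPH-regenerating system for 60 min at room temperature.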

Test [4] in a line: NFAT Signaling Pathway (AID 444; active = well fitted curve in either direction with a large enough effect, not every such curve was filed as active;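 also: carbachol stimulus at about its EC50 of 1 µM final; % is scaled to controls: 0 for no effect and ±100 for the full control effect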). The conditions noted are these: Jurkat NFAT-bla M1, carbachol, beta-lactamase ratio, 5 h; at 7.69 µM (top of the series) unless noted. Put shortly:
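Read-out: CCF4 FRET ratio (460 nm/530 nm) after 1 h RT dye loading, used for %activity and AC50 from titration series. Cells: Jurkat NFAT-β-lactamase/M1 line, treated with compound plus 1 uM carbachol for 5 h, 37 °C.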

Test [5] is described as follows: Stat Signaling Pathway (AID 446; active = well fitted curve in either direction with a large enough effect, not every such curve was filed as active;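 also: ME-180 cervical cancer cells given 40 pM IL-6 alongside compound; SIE-controlled beta-lactamase reporter measured as 460/530 nm FRET emission ratio; % is scaled to controls: 0 for no effect and ±100 for the full control effect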). The conditions noted are these: ME-180 SIE beta-lactamase reporter, IL-6 stimulated, 5 h; at 7.69 µM (top of the series) unless noted. Summed up: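 ME-180 cells carrying a SIE-driven beta-lactamase reporter are stimulated with 40 pM IL-6 for 5 h at 37C in the presence of compound. The 460/530 nm FRET substrate ratio is read after 2.5 h at RT. Data are normalised to 300 pM IL-6 and to 125 nM JAK inhibitor controls.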

Test [6] concerns the target Glucocorticoid receptor (Homo sapiens) (UniProt P04150). The test is described as follows: GR-GFP Redistribution (AID 450;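 active = compounds whose dose series gives a full or clear partial fitted curve of increased nuclear translocation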; also: potency is read from the fitted curve at half-maximal effect). The following applies: U2OS GR-GFP nuclear translocation, laser cytometry, 2 h.
For test [7] the target is unchanged. In words: GR-EFC Redistribution (AID 451; calls by dose curve; also: potency is read from the fitted curve at half-maximal effect). The following applies: CHO-K1 GR-EFC translocation, beta-gal luminescence, 2 h. Put shortly: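 Translocation of GR-ED fusion to nuclear EA restores b-gal, read by luminescence after 1 h room-temperature detection. Engineered CHO-K1 biosensor cells, 1,000/well, exposed 2 h at 37 C to titrations up to 46 uM final.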
Test [8] addresses Mitogen-activated protein kinase 10 (Mus musculus) (UniProt Q61831). In words: JNK3 AlphaScreen Assay (AID 530; active = well fitted curve in either direction with a large enough effect, not every such curve was filed as active;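 also: kinase came from lysate of stimulated human HepG2 cells; signal reports phosphorylation of biotinylated GST-cJun 1-79 at Ser73 with 10 µM ATP; % is scaled to controls: 0 for no effect and ±100 for the full control effect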). The conditions noted are these: JNK3 lysate, c-Jun phosphorylation; series mostly up to 57.1 µM. Put shortly:
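Room-temperature AlphaScreen kinase assay; pre-activated HepG2 lysate as JNK3 source, biotin-GST-cJun(1-79) substrate, 10 uM ATP, compound 15 min preincubation.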

Test [9] addresses 3',5'-cyclic-AMP phosphodiesterase 4B (Homo sapiens) (UniProt Q07343). The test is described as follows: qHTS Assay for Inhibitors of PDE-IV (AID 607; active = well fitted activation curve with a large enough effect in the main read-out, with a control signal flat, not every such curve was filed as active; also: % of control where 0% means no effect). The following applies: HEK293 ACTOne CNG channel cells, membrane potential fluorescence; series mostly up to 22.9 µM. Put shortly:
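HEK293 ACTOne cells with CNG channel (1000/well), endogenous PDE4; membrane potential dye, compounds up to 22.9 uM final. Fluorescence Ex 535/Em 590; RO 20-1724 (100 uM final) as reference.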
(qHTS replaces the single test concentration by a dilution series.)

Test [10] concerns the target Cytochrome P450 3A4 (Homo sapiens) (UniProt P08684). In words: qHTS Assay for Activators of Cytochrome P450 3A4 (AID 885). Also: nearly all actives have a fitted effect of over 65% in size. The conditions noted are these: recombinant CYP3A4, Luciferin-PPXE luminescence, 60 min; series mostly up to 57.1 µM. Put shortly:
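Human CYP3A4 (20 nM) with Luciferin-PPXE at 25 uM (its KM) in 200 mM KPO4; 10 min compound preincubation, then NADPH regeneration and 60 min reaction at RT. Luciferin read by luminescence; normalized to 57 uM ketoconazole full inhibition.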

The target in test [11] is Dual specificity protein kinase CLK4 (Homo sapiens) (UniProt Q9HAZ1). In words: qHTS Assay for Inhibitors of CDC-like Kinase 4 (ADP-FP Assay) (AID 1795). Also: % is scaled to controls: 0 for no effect and ±100 for the full control effect; nearly all actives have a fitted effect of over 60% in size. The following applies: Transcreener ADP fluorescence polarization; series mostly up to 50 µM. Put shortly: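 Inhibition of ADP formation by 6.25 nM Clk4 is measured using 1 uM ATP and 100 uM RS repeat peptide over one hour. Produced ADP displaces a fluorescent tracer from antibody, lowering polarization.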
Chain of Dual specificity protein kinase CLK4 (Homo sapiens) (Q9HAZ1 whole entry, looked up): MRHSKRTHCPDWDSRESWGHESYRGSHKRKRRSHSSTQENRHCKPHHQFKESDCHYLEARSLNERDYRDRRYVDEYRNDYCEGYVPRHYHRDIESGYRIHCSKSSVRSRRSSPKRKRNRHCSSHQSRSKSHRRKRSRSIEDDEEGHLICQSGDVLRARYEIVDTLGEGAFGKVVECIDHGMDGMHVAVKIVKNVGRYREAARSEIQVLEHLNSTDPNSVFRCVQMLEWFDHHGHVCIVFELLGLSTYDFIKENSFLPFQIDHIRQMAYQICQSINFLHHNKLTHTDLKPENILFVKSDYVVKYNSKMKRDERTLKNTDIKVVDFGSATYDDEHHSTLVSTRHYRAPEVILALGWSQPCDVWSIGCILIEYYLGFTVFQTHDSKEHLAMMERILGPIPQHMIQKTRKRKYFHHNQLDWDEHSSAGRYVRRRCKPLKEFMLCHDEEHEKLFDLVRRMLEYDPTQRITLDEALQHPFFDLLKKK

The target in test [12] is Ubiquitin carboxyl-terminal hydrolase 1 (Homo sapiens) (UniProt O94782). In words: Inhibitors of USP1/UAF1: Pilot qHTS (AID 504865).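 Also: rhodamine fluorescence freed from ubiquitin-rhodamine substrate followed over time; top concentration of the series differs between compounds; % is scaled to controls: 0 for no effect and ±100 for the full control effect; nearly all actives have a fitted effect of over 35% in size.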 The conditions noted are these: purified USP1/UAF1, Ub-rhodamine cleavage fluorescence; series mostly up to 54.9 µM. Put shortly:
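Kinetic fluorescence assay: 1nM USP1/UAF1, 15 min compound preincubation, then 150nM Ub-Rho; 480/540 nm.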

Test [13] can be described thus: Primary qHTS for small molecule stabilizers of the endoplasmic reticulum resident proteome: Secreted ER Calcium Modulated Protein (SERCaMP) assay (AID 1508630). Also: % is scaled to controls: 0 for no effect and ±100 for the full control effect. The conditions noted are these: SH-SY5Y GLuc-SERCaMP (Gaussia luciferase released on ER calcium loss) secretion, thapsigargin, luminescence; series mostly up to 38.4 µM. Summed up: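 GLuc-SERCaMP-expressing SH-SY5Y cells, pretreated 16 h with compound, are challenged with thapsigargin to empty ER calcium stores; after 4 h, coelenterazine is added directly to the medium and luminescence is imaged.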

The target of test [14] is Dual specificity protein kinase CLK4 (Homo sapiens) (UniProt Q9HAZ1). In words: qHTS Assay for Inhibitors of CDC-like Kinase 4 (ADP-Glo Assay) (AID 1771). Also: potency is read from the fitted curve at half-maximal effect; nearly all actives have a fitted effect of over 70% in size. The conditions noted are these: recombinant CLK4, ADP-Glo luminescence; series mostly up to 80 µM. Put shortly: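 Kinase reaction: Clk4 at 25 nM, RS repeat peptide substrate at 100 uM, ATP at 1 uM, 1 hr, room temperature. Product ADP detected as luciferase signal via ADP-Glo.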

Test [15] addresses Cytochrome P450 3A4 (Homo sapiens) (UniProt P08684). The test is described as follows: qHTS Assay for Inhibitors and Substrates of Cytochrome P450 3A4 (AID 884). Also: potency is read from the fitted curve at half-maximal effect; nearly all actives have a fitted effect of over 50% in size. The conditions noted are these: recombinant CYP3A4, Luciferin-PPXE luminescence; series mostly up to 57.1 µM. Summed up: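 20 nM human CYP3A4 with 25 uM Luciferin-PPXE (at KM) in 200 mM KPO4, preincubated 10 min with compound; NADPH regeneration started a 60 min RT reaction. Luciferin detected by luminescence, normalized to 57 uM ketoconazole as full inhibition.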

Each structure is given as a SMILES string. Unmarked numbers belong to inactive results. Results filed as inconclusive are left out. Active and inactive are the calls of the source. Unless noted, calls follow the shape of the dose curve; as a rule, active = well fitted curve in the direction sought with a large enough effect; inconclusive = small, poorly fitted or top-dose-only effect, or another doubt; inactive = no such curve, though single readings can be large; an effect the other way counts as inactive or inconclusive. A value given as a limit tells only on which side of the number the result lay.

Chain of Cytochrome P450 3A4 (Homo sapiens) (P08684 whole entry, looked up): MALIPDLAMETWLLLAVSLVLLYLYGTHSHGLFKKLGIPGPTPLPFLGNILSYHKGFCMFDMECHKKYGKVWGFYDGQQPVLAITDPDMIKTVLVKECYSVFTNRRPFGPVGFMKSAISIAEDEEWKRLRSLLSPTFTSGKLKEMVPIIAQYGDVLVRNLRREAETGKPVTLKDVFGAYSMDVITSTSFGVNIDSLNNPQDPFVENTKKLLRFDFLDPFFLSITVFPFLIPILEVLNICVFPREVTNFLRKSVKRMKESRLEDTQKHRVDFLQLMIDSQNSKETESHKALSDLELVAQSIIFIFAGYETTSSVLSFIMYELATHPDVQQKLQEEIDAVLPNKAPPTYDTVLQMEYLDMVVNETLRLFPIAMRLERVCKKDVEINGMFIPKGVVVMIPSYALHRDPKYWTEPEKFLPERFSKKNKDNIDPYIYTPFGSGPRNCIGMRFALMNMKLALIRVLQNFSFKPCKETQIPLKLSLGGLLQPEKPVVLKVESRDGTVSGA
Chain of Cytochrome P450 1A2 (Homo sapiens) (P05177 whole entry, looked up): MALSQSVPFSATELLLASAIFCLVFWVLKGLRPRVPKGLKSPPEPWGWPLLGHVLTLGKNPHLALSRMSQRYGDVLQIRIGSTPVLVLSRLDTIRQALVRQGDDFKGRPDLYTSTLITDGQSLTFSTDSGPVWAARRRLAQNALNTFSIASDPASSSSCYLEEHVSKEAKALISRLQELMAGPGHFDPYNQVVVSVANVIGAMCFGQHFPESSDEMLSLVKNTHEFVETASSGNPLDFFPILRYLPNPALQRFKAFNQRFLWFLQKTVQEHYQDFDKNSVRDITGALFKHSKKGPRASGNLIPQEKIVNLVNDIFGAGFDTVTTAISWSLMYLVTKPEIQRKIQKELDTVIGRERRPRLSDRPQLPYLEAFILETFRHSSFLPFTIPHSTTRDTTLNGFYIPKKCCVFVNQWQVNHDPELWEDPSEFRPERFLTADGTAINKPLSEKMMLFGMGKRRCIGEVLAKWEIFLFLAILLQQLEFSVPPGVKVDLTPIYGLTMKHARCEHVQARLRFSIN
Chain of Ubiquitin carboxyl-terminal hydrolase 1 (Homo sapiens) (O94782 whole entry, looked up): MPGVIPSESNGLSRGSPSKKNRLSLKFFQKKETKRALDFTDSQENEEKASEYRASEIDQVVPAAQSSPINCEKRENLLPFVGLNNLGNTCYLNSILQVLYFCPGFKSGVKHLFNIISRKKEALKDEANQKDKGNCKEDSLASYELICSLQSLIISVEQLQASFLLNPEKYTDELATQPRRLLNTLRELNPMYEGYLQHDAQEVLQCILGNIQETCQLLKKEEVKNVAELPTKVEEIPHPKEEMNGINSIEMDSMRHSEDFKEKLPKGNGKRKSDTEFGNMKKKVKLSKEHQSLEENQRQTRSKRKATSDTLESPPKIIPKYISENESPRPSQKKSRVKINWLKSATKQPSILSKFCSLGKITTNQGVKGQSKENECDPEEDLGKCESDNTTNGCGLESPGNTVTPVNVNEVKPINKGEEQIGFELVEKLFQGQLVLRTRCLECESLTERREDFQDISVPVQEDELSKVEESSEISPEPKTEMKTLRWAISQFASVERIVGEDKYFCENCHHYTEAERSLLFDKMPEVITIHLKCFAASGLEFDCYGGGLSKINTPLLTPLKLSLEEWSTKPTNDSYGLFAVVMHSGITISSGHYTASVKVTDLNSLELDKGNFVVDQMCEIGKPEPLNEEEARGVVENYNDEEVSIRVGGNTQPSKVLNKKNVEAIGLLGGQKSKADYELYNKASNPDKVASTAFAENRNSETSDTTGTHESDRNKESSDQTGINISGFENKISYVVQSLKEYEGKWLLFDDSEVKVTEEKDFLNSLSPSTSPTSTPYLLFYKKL
Chain of 3',5'-cyclic-AMP phosphodiesterase 4B (Homo sapiens) (Q07343 whole entry, looked up): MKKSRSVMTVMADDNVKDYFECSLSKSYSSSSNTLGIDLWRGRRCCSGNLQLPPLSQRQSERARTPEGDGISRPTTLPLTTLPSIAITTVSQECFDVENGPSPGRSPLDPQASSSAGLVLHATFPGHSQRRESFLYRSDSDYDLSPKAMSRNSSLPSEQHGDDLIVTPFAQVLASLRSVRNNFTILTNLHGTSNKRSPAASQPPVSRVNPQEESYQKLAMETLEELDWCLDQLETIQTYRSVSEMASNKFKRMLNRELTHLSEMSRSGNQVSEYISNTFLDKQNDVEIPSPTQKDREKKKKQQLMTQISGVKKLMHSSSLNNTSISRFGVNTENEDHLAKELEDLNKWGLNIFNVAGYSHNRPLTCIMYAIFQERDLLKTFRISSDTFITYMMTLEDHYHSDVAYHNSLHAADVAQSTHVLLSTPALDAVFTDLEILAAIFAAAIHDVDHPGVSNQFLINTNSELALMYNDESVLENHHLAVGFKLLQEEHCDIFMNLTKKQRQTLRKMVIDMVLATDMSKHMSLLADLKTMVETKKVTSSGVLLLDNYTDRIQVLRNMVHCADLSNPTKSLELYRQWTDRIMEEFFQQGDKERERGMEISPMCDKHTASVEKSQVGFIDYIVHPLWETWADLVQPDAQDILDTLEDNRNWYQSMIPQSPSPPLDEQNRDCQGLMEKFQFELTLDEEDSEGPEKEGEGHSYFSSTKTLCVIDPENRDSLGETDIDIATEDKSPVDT
Chain of Glucocorticoid receptor (Homo sapiens) (P04150 whole entry, looked up, the tested form may be a part): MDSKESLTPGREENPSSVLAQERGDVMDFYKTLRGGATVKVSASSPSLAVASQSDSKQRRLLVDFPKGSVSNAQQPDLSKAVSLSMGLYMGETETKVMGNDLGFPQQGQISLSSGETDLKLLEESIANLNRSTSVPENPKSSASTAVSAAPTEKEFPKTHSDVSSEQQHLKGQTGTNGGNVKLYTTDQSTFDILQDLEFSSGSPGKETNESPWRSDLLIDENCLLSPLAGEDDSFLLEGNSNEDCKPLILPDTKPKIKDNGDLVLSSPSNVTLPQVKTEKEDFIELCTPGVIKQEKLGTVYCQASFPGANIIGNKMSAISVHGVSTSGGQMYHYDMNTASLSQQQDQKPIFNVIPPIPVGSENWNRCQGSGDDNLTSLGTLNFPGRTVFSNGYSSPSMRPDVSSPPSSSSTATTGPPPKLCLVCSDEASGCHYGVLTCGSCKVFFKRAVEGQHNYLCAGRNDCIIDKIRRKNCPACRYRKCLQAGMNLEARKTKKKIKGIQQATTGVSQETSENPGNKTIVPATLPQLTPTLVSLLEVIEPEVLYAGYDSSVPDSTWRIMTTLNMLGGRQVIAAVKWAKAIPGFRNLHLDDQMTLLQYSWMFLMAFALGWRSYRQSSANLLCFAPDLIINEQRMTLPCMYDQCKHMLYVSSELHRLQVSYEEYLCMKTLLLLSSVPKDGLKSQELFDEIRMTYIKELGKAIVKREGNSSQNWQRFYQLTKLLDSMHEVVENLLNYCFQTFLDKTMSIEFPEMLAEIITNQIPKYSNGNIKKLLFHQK

As to `Cn1cc(-c2nc3cncnc3n(C3CC3)c2=O)c2ccccc21`, the Potency was above 11.4 µM in test [1], 0.2 µM (active) in test [3], above 9.22 µM in [6] and above 46 µM in [7]. The activity change, negative = inhibition is -14.5% in test [2] and 9.91% in test [4]. The activity, negative = inhibition in test [5] was -6.67%. Moreover, the Potency entry in [8], in test [9], in test [10], in test [11] and in [12] was “inactive” throughout. Moreover, in [13], the result was inactive.

As to `COCCNc1nc(-c2c(C)noc2C)nc2ccccc12`, the Potency in [1] is above 11.4 µM; in [3], 0.126 µM (active); in [6], above 46 µM; in test [7] it was above 46 µM. In addition, the results for the activity change, negative = inhibition in test [2] and in test [4] were 1.66% and 22.9%, respectively. Also, in [5], the activity, negative = inhibition is 17.6%. For the same compound, the Potency result in test [8], in test [9], in [10], in test [11] and in [12] was “inactive” throughout. Moreover, the result in test [13] was inactive.

Consider `CC(=O)NCCNc1nc(-c2cccc(NS(C)(=O)=O)c2)nc2ccccc12`, for which the Potency in test [1] is above 11.4 µM; in [3], 15.8 µM (active); in test [6], above 46 µM; in test [7] it was above 46 µM. In addition, the figures for the activity change, negative = inhibition in [2] and in test [4] were -17.6% and -1.12%, respectively. Also, in test [5], the activity, negative = inhibition is -3.86%. In addition, the Potency entry in test [8], in test [9], in [10], in test [11] and in [12] was “inactive” each time. For the same compound, in test [13], the result was inactive.

`CN(C)C(=O)c1ccc(-c2ccc3ncnc(N4CCOCC4)c3c2)cc1`: the Potency was above 11.4 µM in test [1], above 46 µM in test [6] and above 46 µM in test [7]. Moreover, the activity change, negative = inhibition was -25.6% in [2] and 11.5% in test [4]. The Potency entry in test [3], in test [8], in test [9], in test [10], in test [11] and in test [12] was “inactive” each time. Further, the activity, negative = inhibition in [5] is -8.9%. The result in test [13] was inactive.

Take `Cc1noc(C)c1-c1nc(NC2CC2)c2ccccc2n1`: the Potency is above 11.4 µM in test [1], above 46 µM in test [6], above 46 µM in test [7] and 14.1 µM (active) in test [14]. Besides, the activity change, negative = inhibition in [2] is 13.4%; in test [4], -6.72%. For the same compound, in test [5], the activity, negative = inhibition was 7.05%. Also, the Potency entry in test [8], in test [9] and in test [12] was “inactive” in each case. In addition, the result in test [13] was inactive.

Regarding `COc1ccccc1-c1cncnc1NCc1ccccc1`, the Potency is above 11.4 µM in [1]; 12.6 µM (active) in [3]; above 46 µM in [6]; above 46 µM in test [7]; 0.251 µM (active) in [15]. Also, the activity change, negative = inhibition was 4.35% in [2] and -17.9% in [4]. For the same compound, the activity, negative = inhibition in [5] is -7.05%. Also, the Potency result in test [8], in test [9], in test [10], in test [11] and in test [12] was “inactive” in each case. Further, the outcome in test [13] was inactive.

Regarding `COCCn1c(=O)c(-c2cccc(F)c2)nc2cncnc21`, the Potency in test [1] was above 11.4 µM; in test [3] it was 2 µM (active); in test [6], above 9.22 µM; in test [7], above 46 µM. In addition, the activity change, negative = inhibition was -16% in [2] and -5.24% in [4]. The activity, negative = inhibition in test [5] was -1.12%. Moreover, the Potency result in test [8], in test [10], in test [11] and in test [12] was “inactive” throughout. The outcome in test [13] was inactive.

Values taken from PubChem BioAssay (NCATS).
